Screens deposited in PubChem by National Center for Advancing Translational Sciences (NCATS).
KB-3-1 tox: kills parental KB-3-1 adenocarcinoma cells. KB-3-1 viability, CellTiter-Glo ATP luminescence, 72 h. Potency, µM (titrated, usually from 46.1 µM), hits mostly cytotoxic. 1.4% of 400,000 active; note: nearly all actives have a fitted effect of over 60% in size
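Screening of KB-3-1 cells (DMEM, 10% FBS, phenol-red free) ran from lowest to highest compound concentration; after 72 h at 37 °C viability was read luminescently and curves fitted.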
TDP1 cell noCPT: qHTS for Inhibitors of human tyrosyl-DNA phosphodiesterase 1 (TDP1): qHTS in cells in absence of CPT | Potency, µM (highest dose often 46.2 µM), without a hit: top-dose activity change, negative = growth inhibition, usual class: inhibitors | DT40 Tdp1-/- hTDP1 cells, no CPT, ATP luminescence, 48 h | 15% of 420,000 active; note: nearly all actives have a fitted effect of over 55% in size
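Readout: luminescence from CellTiter-Glo after 30 min in the dark at RT. Cells: DT40 Tdp1-/- with stable hTDP1, 400/well. Exposure: compounds alone, ≥48 hr, 37 °C.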
KB-V1 cytotox: KB-V1 MDR subline cytotoxicity; AID 1347076; Potency, µM (titrated, usually from 46.1 µM), actives largely listed as cytotoxic; KB-V1 MDR cells viability, CellTiter-Glo, 72 h; 3.4% of 400,000 active; note: nearly all actives have a fitted effect of over 60% in size
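KB-V1 cells (P-gp-expressing MDR subline of KB-3-1) in phenol-red-free DMEM with 10% FBS were exposed to library compounds over a concentration series for 72 h at 37 degrees C. Viability read by CellTiter-Glo luminescence; concentration-effect curves fitted after normalization.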
HT1080NT lethal: kills 2HG-producing HT-1080-NT fibrosarcoma cells; HT-1080-NT fibrosarcoma viability, CellTiter-Glo ATP luminescence, 48 h; Potency, µM (doses to about 46.1 µM), for the others: at the top dose activity, negative = less viability, hits mostly cytotoxic; 1.6% of 360,000 active; AID 686970;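 note: NT is the 2HG producing partner of a matched IDH1 knockdown line; 0% = DMSO-treated cells and -100% = media-only wells without cells; nearly all actives have a fitted effect of over 55% in size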
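Viability by CellTiter-Glo luminescence after 48 h compound exposure at 37C of HT-1080-NT cells (750/well, RPMI, 5% FBS). % activity scaled between DMSO wells and medium-only wells, then curve-fitted and categorized by curve class.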
TDP1 cell CPT: growth inhibition of DT40 Tdp1-/-;hTDP1 cells with camptothecin (screen for TDP1 inhibitors) | Potency, µM (series often up to 46.2 µM), without a hit: at the highest dose activity change, negative = growth inhibition, most hits filed as inhibitors | 12% of 420,000 active | chicken DT40 Tdp1-/-;hTDP1 cells + 20 nM CPT, ATP luminescence, 48 h | AID 686979; note: nearly all actives have a fitted effect of over 55% in size
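Cell growth measured by CellTiter-Glo luminescence after a minimum 48 h, 37 C compound exposure with 20 nM CPT in Tdp1-knockout DT40 cells stably expressing hTDP1, seeded 400/well; qHTS titration format.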
HT1080 IDH1KD tx: HT-1080 IDH1 knockdown cell toxicity (counter line); Potency, µM (doses to about 46.1 µM), without a hit: at the top dose activity, negative = toxicity, actives largely listed as cytotoxic; 2% of 360,000 active; HT-1080 IDH1 knockdown viability, ATP luminescence, 48 h;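 note: 0% = DMSO wells and -100% = cell-free medium wells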
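Knockdown cells (IDH1KD HT-1080) received compounds 2 h after plating at 750 cells/well and were kept 48 h at 37 °C in 5% FBS RPMI. A CellTiter-Glo luminescence read gave % activity for curve fitting.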
* hit, by the source's call; i = inactive; ? = inconclusive; nt = no result shown; ! = a repeat was not active; [ ] = another dose, or the depositor's remark. Shown are actives, neighbours in structure and some others; about 19% of the full set was active somewhere. Calls come from the whole dose curve; as a rule, active = well fitted curve in the direction sought with a large enough effect; inconclusive = small, poorly fitted or top-dose-only effect, or another doubt; inactive = no such curve, though single readings can be large; an effect the other way counts as inactive or inconclusive. Unless noted, % is set by controls: 0 for no effect and ±100 for the full control effect; potency is the fitted concentration of half-maximal effect.

SMILES | KB-3-1 tox | TDP1 cell noCPT | KB-V1 cytotox | HT1080NT lethal | TDP1 cell CPT | HT1080 IDH1KD tx
COCc1cc(=O)[nH]c(/N=C(\N)Nc2ccc(Oc3ccccc3)cc2)n1 | i | ? | 18µM* | -15% | -23% | 3%
Fc1ccc(/C=N/Nc2nccnc2Cl)cc1 | ? | -26% | i | ? | -27% | ?
Cc1cccc(NC(=O)C2CCN(S(=O)(=O)c3ccc4c(c3)CCCN4C(=O)C3CCC3)CC2)c1 | i | ? | i | nt | ? | nt
COc1ccc(C(=O)N2CCCCC2c2cc(C(=O)Nc3cccc(C#N)c3)no2)cc1 (configuration not stated) | i | ? | i | 11% | 23µM* | 0%
COc1ccc(OC)c(NC(=O)Cn2c(=O)oc3cc(S(=O)(=O)NCc4ccccc4)ccc32)c1 | i | 15µM* | i | nt | ? | nt
COc1ccc(C(=O)Cn2c(C(=O)/C=C/c3ccccc3)nc3ccccc32)cc1 | ? | 23µM* | ? | ? | 15µM* | ?
O=C(Nc1ccc(-c2nc3ccccc3[nH]2)cc1)C1CCCO1 (configuration not stated) | ? | 15µM* | ? | 10µM* | 18µM* | 11µM*
Cc1ccccc1-c1ccc(C(=O)Nc2cccc(F)c2)o1 | i | 21µM* | i | 11% | ? | 6%
CN(C)c1ccc(/C=C2\NC(=O)NC2=O)cc1 | i | -18% | ? | nt | -11% | nt
Cc1nc(Oc2ccc(S(=O)(=O)N3CCOCC3)cc2Cl)c2c3c(sc2n1)CCCC3 | ? | ? | i | 10% | ? | 2%
Cc1cc(-c2ccccc2)nc(N/N=C/c2ccc(O)cc2)n1 | 21µM* | ? | ? | ? | 12µM* | ?
Nc1[nH]c(C(=O)c2ccccc2)c(-c2ccccc2Br)c1C(=O)c1ccccc1 | i | ? | ? | ? | ? | -28%
CC(C)CCNC(=O)C(c1ccco1)N(Cc1cccs1)C(=O)Cn1nnc2ccccc21 (configuration not stated) | i | ? | 5.2µM* | -1% | 26µM* | 5%
O=C(Nc1ccc2nn(-c3ccccc3)nc2c1)c1ccc2c(c1)OCO2 | i | 21µM* | i | -28% | 16µM* | ?
COc1ccc(-c2csc(C(C)(O)c3cccnc3)n2)cc1 (configuration not stated) | i | 21µM* | i | ? | 16µM* | ?
Cc1cccc(N2CCN(S(=O)(=O)c3ccc4c(c3)C(C)(C)C(=O)N4C)CC2C)c1 (configuration not stated) | i | -29% | i | -16% | ? | 0%
Cc1sc(NC(=S)NC(=O)CCc2ccccc2)c(C(N)=O)c1C | 0.18µM* | 0.18µM* | ? | 0.16µM* | 0.21µM* | ?
C=CCOc1ccccc1CN1CCN(CCc2ccccc2)C(CCO)C1 (configuration not stated) | i | ? | i | -2% | -17% | -14%
O=C(CCc1ccccc1)NC1(Cc2ccccc2)CCN(CCc2cccs2)C1=O (configuration not stated) | i | ? | i | -3% | ? | -16%
Cc1ccc(C(=O)c2c3ccc([N+](=O)[O-])cc3[n+]([O-])n2CCCC(N)=O)cc1 | ? | ? | i | -3% | 5.8µM* | -20%
Nc1ccc2c(c1)C(=O)c1ccccc1-2 | i | -10% | i | 15% | 3% | 15%
Cc1ccc(NC(=O)CSc2nnc(Cc3ccccc3)c(=O)[nH]2)c(C)c1 | i | ? | i | 1% | -23% | 12%
O=c1[nH]cccc1-c1nc2ccccc2n1Cc1ccc(F)cc1 | i | -7% | i | 4% | -29% | -1%
O=C(COc1c(Br)cc(Br)c2cccnc12)Nc1ccccc1F | i | 18µM* | i | -7% | ? | 4%
CCCCCCCCCC(=O)N[C@H](CN1CCOCC1)[C@H](O)c1ccccc1 | i | 23µM*! | ? | 16µM* | ? | ?
SMILES | KB-3-1 tox | TDP1 cell noCPT | KB-V1 cytotox | HT1080NT lethal | TDP1 cell CPT | HT1080 IDH1KD tx
CCCCCOc1ccc(/C=C/C(=O)Nc2sc(C(C)=O)c(C)c2C(=O)OCC)cc1OC | i | 5.8µM* | ? | nt | ? | nt
COC(=O)[C@]1(CC(C)C)N[C@H](c2ccc(-c3ccccc3)cc2)[C@@H]2C(=O)N(C)C(=O)[C@@H]21 | i | ? | i | ? | ? | 13%
Cc1ccc(-n2c(SCC(=O)NCc3ccccc3)nc3c([nH]c4ccccc43)c2=O)cc1 | i | -29% | i | nt | ? | nt
CCc1nc2nc(C)cc(Nc3cccc(C)c3C)n2n1 | i | -16% | i | nt | ? | nt
c1ccc(CN2CCN(C(c3ccccc3)c3ccccc3)CC2)cc1 | i | ? | ? | -14% | ? | ?
COc1cccc(-c2nn(-c3ccc(C)cc3)cc2C(=O)NCC2CCCO2)c1 (configuration not stated) | ? | ? | ? | -5% | ? | -17%
COc1cc(OC)c(C2SCCS2)c(OC)c1 | i | 7% | i | 6% | 7% | 7%
CS(=O)(=O)N(Cc1ccccc1)c1ccc(C(=O)Nc2cccc(Cl)c2)cc1 | i | 15µM* | i | nt | ? | nt
Nc1ccn(C2OC(CO)C(O)C2F)c(=O)n1 (configuration not stated) | i | 2.1µM* | i | -1% | 1.3µM* | -4%
CCOCCCNC(=O)CN1C(=O)c2c(c3ccccc3n2C)C1c1ccc(OC)cc1 (configuration not stated) | i | ? | i | nt | ? | nt
Cc1cc(N=Nc2c(O)c3ccccc3[nH]c2=O)ccc1N=Nc1ccc(C(=O)N(C)C)cc1 | i | 7.3µM* | i | 1% | 10µM* | -2%
Cc1cc[n+](C)c2ccccc12 | i | -21% | i | nt | 4% | nt
COc1cccc(NC(=O)C(=O)N2CCOCC2)c1 | i | -16% | i | 0% | 6% | 8%
Nc1nc(Oc2ccc(F)cc2)c(Br)c(=O)[nH]1 | ? | 4% | i | -5% | -24% | -2%
